Experimental findings from PubChem BioAssay (EPA / NIEHS) are described below.

Records with an inconclusive call do not appear. Active and inactive are the calls of the source. How the source made its calls: active means hit-call score of the fitted dose curve at least 0.9, where 1 is the maximum; inconclusive means response in the unintended direction; inactive means score below 0.9.

Peroxisome proliferator-activated receptor gamma (Homo sapiens), sequence (P37231 whole entry, looked up, the tested form may be a part): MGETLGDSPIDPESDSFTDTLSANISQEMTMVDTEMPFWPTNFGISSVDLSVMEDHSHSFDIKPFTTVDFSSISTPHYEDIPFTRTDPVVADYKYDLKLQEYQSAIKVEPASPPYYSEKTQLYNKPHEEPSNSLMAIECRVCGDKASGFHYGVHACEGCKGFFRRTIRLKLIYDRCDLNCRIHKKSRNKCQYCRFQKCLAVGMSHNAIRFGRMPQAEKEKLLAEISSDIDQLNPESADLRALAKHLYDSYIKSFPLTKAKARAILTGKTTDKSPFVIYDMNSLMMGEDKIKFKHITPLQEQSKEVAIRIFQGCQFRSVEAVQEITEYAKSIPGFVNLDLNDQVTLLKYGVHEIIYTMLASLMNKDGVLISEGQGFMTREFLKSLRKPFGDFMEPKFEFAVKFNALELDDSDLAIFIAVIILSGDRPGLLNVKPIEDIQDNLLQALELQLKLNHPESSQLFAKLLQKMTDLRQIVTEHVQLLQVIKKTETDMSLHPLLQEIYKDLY

The target of the test is Peroxisome proliferator-activated receptor gamma (Homo sapiens) (UniProt P37231). Put plainly: OT_PPARg_PPARgSRC1_0480: Odyssey Thera (OT) 8-hour Protein-Complementation Assay for Peroxisome Proliferator-activated Receptor Gamma / SRC-1 Co-activator (AID 2283387).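 Further: nuclear to cytoplasmic split Venus YFP fluorescence ratio reporting PPARg SRC-1 interaction.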 The gist of the method:
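Protein-fragment complementation in HEK293T: Venus YFP halves (residues 1-158, 159-239, mutated to IFP1/IFP2) fused to PPARg/SRC-1. 8 h exposure; N/C ratio at 488 nm; DMSO negative control.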
For `CCNCCO`, the molecule was classed as inactive.

`CCCOCCO`: the result was inactive.

For `CC(=O)O[C@H]1C[C@@H]2CC[C@@]1(C)C2(C)C`, the result was inactive.

As to `C=C1C[C@]23C[C@@]1(O)CC[C@H]2[C@@]12C=C[C@H](O)[C@@](C)(C(=O)O1)[C@H]2[C@@H]3C(=O)O`, the outcome was inactive.

With `CS(C)=O`, the result was inactive.

For the molecule `CN1C(=O)c2ccccc2C1=O`, the outcome was inactive.

For the molecule `C=C[Si]1(C)O[Si](C)(C=C)O[Si](C)(C=C)O[Si](C)(C=C)O1` (centres undefined), the outcome was inactive.

Regarding `CCCCCC(=O)CC`, the result was inactive.

With `C#CC(C)(O)CC(C)C` (centres undefined), the call was inactive.

For the molecule `Cc1ccc(S(=O)(=O)Oc2ccc(N=Nc3ccc(-c4ccc(N=Nc5c(O)ccc6cc(S(=O)(=O)O)cc(S(=O)(=O)O)c56)c(C)c4)cc3C)cc2)cc1`, the molecule was called inactive.

Turning to `CCC1(C)NC(=O)NC1=O` (centres undefined), the outcome was inactive.

In the case of `O=C(O)c1ccc(O)cc1`, the result was inactive.

Take `OCCc1ccccc1`: the molecule was called inactive.

Regarding `COC(=O)c1ccc(C)cc1C1=NC(C)(C(C)C)C(=O)N1` (centres undefined) (tested in a mixture with another compound), the molecule was called inactive.

For `CCCCC(CC)COC(C)=O` (centres undefined), the molecule was classed as inactive.

Take `CCCCCC(C)=O`: the outcome was inactive.

As for `CC(C=O)Cc1ccc(C(C)(C)C)cc1` (centres undefined), the molecule was classed as inactive.

For the molecule `Oc1ccc2cc(SSc3ccc4cc(O)ccc4c3)ccc2c1`, the result was inactive.

`O=C(O)CCCCCCCCC(=O)O`: the call was inactive.

For the molecule `O=C1OC(=O)c2c(Cl)c(Cl)c(Cl)c(Cl)c21`, the call was inactive.

Regarding `O=Cc1ccccc1S(=O)(=O)O`, the outcome was inactive.

Take `Cc1cc(S(=O)(=O)O)ccc1N=Nc1c(O)ccc2ccccc12`: the molecule was classed as inactive.

Turning to `CC(C)CCOC(=O)c1ccccc1`, the call was inactive.

In the case of `COc1ccccc1N=Nc1c(S(=O)(=O)O)cc2cc(S(=O)(=O)O)cc(NC(C)=O)c2c1O`, the outcome was inactive.
